From PubChem BioAssay
Most compounds without a hit are left out; they make up all but 4.8% or so of the library.
DAX1 inh-1: DAX1 (NR0B1) inhibitors on StAR promoter, primary screen, cell-based, luminescence, SF-1 (NR5A1), full-length DAX-1. AID 652010, 2013. hit rate 1.1% among 370,000. inhibition, % at 6.8 µM. HEK293T StAR-luciferase reporter, SF-1/DAX-1 repression relief;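 active means inhibition above the mean over all tested compounds plus 3 SD, cut at about 3.6% in these data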;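 further: 0% = DAX-1 cells with DMSO and 100% = cells lacking DAX-1 with DMSO; higher inhibition means more luminescence from relief of DAX-1 repression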
ssDAF12 agonist: S. stercoralis DAF-12 nuclear receptor activators, primary screen, cell-based, luminescence, HEK293, GRIP1 co-expression, lit1-tk-luc | HEK293 ssDAF-12/GRIP1 lit1-tk-luc reporter; % of 3 µM dafachronic acid response | activation, % at 6.8 µM | hit rate 1% among 370,000;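 active means activation above the mean over all tested compounds plus 3 SD, cut at about 0.9% in these data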;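 further: 0% = DMSO-only wells and 100% = 3 µM delta7-dafachronic acid wells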
hcDAF12 agonist: H. contortus DAF-12 nuclear receptor activators, primary screen, cell-based, luminescence, HEK293, lit1-tk-luc reporter; activation, % at 6.8 µM; HEK293 hcDAF-12 lit1-tk-luc reporter; 0% DMSO, 100% Δ7-dafachronic acid; hit rate 1.4% among 370,000; AID 652067, 2013;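 active means activation above the mean of all tested compounds plus 3 SD, cut at about 5.5% in these data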;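 further: 100% = response to 3 µM Δ7-dafachronic acid high control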
SMARCA2 activ: SMARCA2 (BRM) function activators, primary screen, cell-based, luminescence, high throughput; hit rate 1% among 370,000; AID 652017, 2013; activation, % at 9.1 µM; MG213 cells, MMTV-luciferase reporter, dexamethasone, overnight; in the data active means activation above about 7.8%;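 further: 0% = vehicle wells and 100% = reference activator wells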
DAX1 inh-2: DAX1 (NR0B1) inhibitors, primary screen, cell-based, HEK293, Gal4-DAX1, luciferase luminescence; hit rate 0.99% among 340,000; Nuclear receptor subfamily 0 group B member 1 (Homo sapiens), P51843; inhibition, % at 6.75 µM; HEK293 Gal4-DAX1 luciferase reporter; AID 504766, 2011;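 active means inhibition above the mean over all tested compounds plus 3 SD, cut at about 4.2% in these data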;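 further: 0% = DAX1-transfected cells with DMSO and 100% = empty-vector control cells with DMSO; inhibition shows as a rise in luminescence from relieved DAX1 repression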
hgDAF12 agonist: H. glycines DAF-12 receptor agonists, primary screen, cell-based, luminescence, HEK293, GAL4 fusion, UAS-luciferase. Nuclear hormone receptor DAF-12 (Heterodera glycines), GAL4 fusion. HEK293 GAL4-hgDAF12 UAS-luciferase reporter, agonist luminescence; normalized to butyrate control. activation, % at 6.8 µM. hit rate 1.8% among 370,000;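 active means activation above a cutoff set at the mean of all screened compounds plus 3 SD, cut at about 10% in these data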;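 further: 0% = DMSO wells and 100% = sodium butyrate wells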
LXR ag: LXR agonists, Gal4 luciferase reporter, confirmation, counter-screen for hcDAF-12 agonist project, cell-based, luminescence, HEK293, H. contortus campaign; shares compounds with hcDAF12 agonist; AID 743027, 2013; 3,400 tested, under 10 active; HEK293 Gal4-LXR tk-luc reporter, 24 h; normalized: DMSO 0%, positive control 100%; activation, % at 6.8 µM;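 active means mean percent activation of the reporter above a cutoff set as the average over tested compounds plus their standard deviation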
Target sequence (P55055 whole entry, looked up, the tested form may be a part): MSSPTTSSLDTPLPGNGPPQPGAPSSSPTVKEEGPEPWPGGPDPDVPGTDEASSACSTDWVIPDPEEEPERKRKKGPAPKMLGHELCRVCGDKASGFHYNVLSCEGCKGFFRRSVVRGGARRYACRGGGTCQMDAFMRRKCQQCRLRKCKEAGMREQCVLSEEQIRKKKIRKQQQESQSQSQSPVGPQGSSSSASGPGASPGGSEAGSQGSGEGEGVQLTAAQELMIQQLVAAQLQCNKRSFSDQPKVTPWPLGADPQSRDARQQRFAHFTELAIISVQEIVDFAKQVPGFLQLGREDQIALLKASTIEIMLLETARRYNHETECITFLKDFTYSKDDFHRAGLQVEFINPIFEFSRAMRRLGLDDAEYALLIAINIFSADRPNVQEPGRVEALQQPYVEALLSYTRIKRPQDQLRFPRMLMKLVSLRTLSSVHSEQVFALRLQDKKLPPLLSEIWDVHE
hcDAF12 conf: H. contortus DAF-12 receptor agonists, confirmation, cell-based, luminescence, HEK293, lit1-tk-luc, triplicate | shares compounds with hcDAF12 agonist | HEK293 hcDAF-12 lit1-tk-luc reporter; % of Δ7-dafachronic acid response | activation, % at 6.8 µM | hit rate 61% among 3,400;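 active means mean activation across triplicate tests above the threshold derived from the earlier primary screen, cut at about 5.5% in these data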;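 further: 0% = DMSO only wells and 100% = 3 µM Δ7-dafachronic acid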
* = called active by the depositor.

What do the screens show for `Cc1ccc(C(=O)NC2CCCCCCC2)c(Cl)c1`?
DAX1 inh-1: 2; ssDAF12 agonist: 0; hcDAF12 agonist: 6.9*; SMARCA2 activ: 0; DAX1 inh-2: -3; hgDAF12 agonist: 6; LXR ag: 1; hcDAF12 conf: 8.8*

How did Nc1nc2ccc(C(=O)Nc3ccccc3)cc2s1 do in these assays?
DAX1 inh-1: 1; ssDAF12 agonist: 1.9*; hcDAF12 agonist: 11*; SMARCA2 activ: 2; DAX1 inh-2: 3; hgDAF12 agonist: 11*; LXR ag: 1; hcDAF12 conf: 7.7*

What do the screens show for `Fc1ccc(-n2nnc(-c3cnc4ccccc4c3)n2)cc1`?
DAX1 inh-1: 3; ssDAF12 agonist: 0; hcDAF12 agonist: 9.6*; SMARCA2 activ: 7; DAX1 inh-2: -1; hgDAF12 agonist: 11*; LXR ag: 0; hcDAF12 conf: 1

Results for CCOC(=O)c1[nH]c2ccccc2c1NC(=S)Nc1ccccc1C ?
DAX1 inh-1: 3; ssDAF12 agonist: 1.1*; hcDAF12 agonist: 10*; SMARCA2 activ: 5; DAX1 inh-2: 2; hgDAF12 agonist: 6; LXR ag: 0; hcDAF12 conf: 6.6*

Results for CSc1nc(-c2ccc(C)cc2)nc(N)c1C#N ?
DAX1 inh-1: 1; ssDAF12 agonist: 2.2*; hcDAF12 agonist: 8.5*; SMARCA2 activ: -3; DAX1 inh-2: 3; hgDAF12 agonist: 4; LXR ag: 1; hcDAF12 conf: 7.8*

How did c1cnc2c(OCc3nc4ccccc4[nH]3)cccc2c1 do in these assays?
DAX1 inh-1: 2; ssDAF12 agonist: 1.2*; hcDAF12 agonist: 11*; SMARCA2 activ: 7; DAX1 inh-2: 2; hgDAF12 agonist: 8; LXR ag: 1; hcDAF12 conf: 9.6*

Results for O=C(NC(=S)N1CCCc2ccccc21)c1ccccc1 ?
DAX1 inh-1: 0; ssDAF12 agonist: 1; hcDAF12 agonist: 8.3*; SMARCA2 activ: 3; DAX1 inh-2: 1; hgDAF12 agonist: 8; LXR ag: 0; hcDAF12 conf: 9.2*

Results for c1ccc(-c2nn[nH]n2)cc1 ?
DAX1 inh-1: 0; ssDAF12 agonist: -1; hcDAF12 agonist: 1; SMARCA2 activ: 2; DAX1 inh-2: 1; hgDAF12 agonist: -2

How did COc1ccc(Cc2nc3ccc(C(=O)N4CCC(C(N)=O)CC4)cc3o2)cc1 do in these assays?
DAX1 inh-1: 1; ssDAF12 agonist: -1; hcDAF12 agonist: -1; SMARCA2 activ: -2; DAX1 inh-2: 2; hgDAF12 agonist: 0

Results for COC(=O)c1cc2c(s1)-c1ccccc1OC2 ?
DAX1 inh-1: 1; ssDAF12 agonist: 0; hcDAF12 agonist: 8.9*; SMARCA2 activ: 3; DAX1 inh-2: 1; hgDAF12 agonist: 4; LXR ag: 0; hcDAF12 conf: 3

What do the screens show for `COc1cccc(C(=O)NC(=S)Nc2cccnc2)c1`?
DAX1 inh-1: 1; ssDAF12 agonist: 1.0*; hcDAF12 agonist: 7.8*; SMARCA2 activ: 2; DAX1 inh-2: 0; hgDAF12 agonist: 7; LXR ag: 0; hcDAF12 conf: 1
